Records with an inconclusive call do not appear. Activity calls are given as the source filed them. The call rests on the fitted dose curve; in most records, active means well fitted curve in the direction sought with a large enough effect; inconclusive means small, poorly fitted or top-dose-only effect, or another doubt; inactive means no such curve, though single readings can be large; an effect the other way counts as inactive or inconclusive.
Key:
[1] = Quantitative High-Throughput drug screen in 47 multiple myeloma cell lines against the NCATS MIPE library collection: MMM1_PLB cell viability assay (AID 1918976); further: nearly all actives have a fitted effect of over 35% in size
Procedure, shortened: (§1)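 ATP-based CellTiter-Glo luminescence after 48 h drug exposure (37 °C, 5% CO2) of 500 myeloma cells per well. DMSO-only wells set 100% viability, media-only wells 0%; MIPE 4.0 library added by pin tool.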

[2] = Quantitative High-Throughput drug screen in 47 multiple myeloma cell lines against the NCATS MIPE library collection: NCIH929_DSMZ cell viability assay (AID 1918978); further: nearly all actives have a fitted effect of over 35% in size
Procedure, shortened: as §1

[3] = Quantitative High-Throughput drug screen in 47 multiple myeloma cell lines against the NCATS MIPE library collection: OCIMY1_PLB cell viability assay (AID 1918979); further: nearly all actives have a fitted effect of over 35% in size; on viability: series mostly up to about 46 µM
Procedure, shortened: as §1

[4] = Quantitative High-Throughput drug screen in 47 multiple myeloma cell lines against the NCATS MIPE library collection: MM1S_ATCC cell viability assay (AID 1918980); further: nearly all actives have a fitted effect of over 45% in size; on viability (% of control): series mostly up to about 46 µM
Procedure, shortened: as §1

[5] = Quantitative High-Throughput drug screen in 47 multiple myeloma cell lines against the NCATS MIPE library collection: MM1R_ATCC cell viability assay (AID 1918981); further: nearly all actives have a fitted effect of over 35% in size
Procedure, shortened: as §1

[6] = Quantitative High-Throughput drug screen in 47 multiple myeloma cell lines against the NCATS MIPE library collection: L363_DSMZ cell viability assay (AID 1918984); further: nearly all actives have a fitted effect of over 40% in size
Procedure, shortened: as §1

[7] = Quantitative High-Throughput drug screen in 47 multiple myeloma cell lines against the NCATS MIPE library collection: OPM1_PLB cell viability assay (AID 1918989); further: nearly all actives have a fitted effect of over 40% in size; on viability (% of control): series mostly up to about 46 µM
Procedure, shortened: as §1

[8] = Quantitative High-Throughput drug screen in 47 multiple myeloma cell lines against the NCATS MIPE library collection: SKMM1_PLB cell viability assay (AID 1919863); conditions: SKMM1 myeloma viability, CellTiter-Glo ATP, 48 h; viability: stronger effect = lower value; further: nearly all actives have a fitted effect of over 35% in size; on viability: series mostly up to about 46 µM
Procedure, shortened: as §1

[9] = Quantitative High-Throughput drug screen in 47 multiple myeloma cell lines against the NCATS MIPE library collection: U266_ATCC cell viability assay (AID 1919864); further: nearly all actives have a fitted effect of over 35% in size
Procedure, shortened: as §1

[10] = Quantitative High-Throughput drug screen in 47 multiple myeloma cell lines against the NCATS MIPE library collection: XG1_PLB cell viability assay (AID 1919866); further: nearly all actives have a fitted effect of over 35% in size
Procedure, shortened: as §1

[11] = Quantitative High-Throughput drug screen in 47 multiple myeloma cell lines against the NCATS MIPE library collection: KMS34_JCRB cell viability assay (AID 1918985); further: nearly all actives have a fitted effect of over 40% in size
Procedure, shortened: as §1

[12] = Quantitative High-Throughput drug screen in 47 multiple myeloma cell lines against the NCATS MIPE library collection: OCIMY7_PLB cell viability assay (AID 1918987); further: nearly all actives have a fitted effect of over 65% in size; on viability (% of DMSO): series mostly up to about 46 µM
Procedure, shortened: as §1

[13] = Quantitative High-Throughput drug screen in 47 multiple myeloma cell lines against the NCATS MIPE library collection: OCIMY5_PLB cell viability assay (AID 1918988); further: nearly all actives have a fitted effect of over 65% in size
Procedure, shortened: as §1

[14] = Quantitative High-Throughput drug screen in 47 multiple myeloma cell lines against the NCATS MIPE library collection: XG6_PLB cell viability assay (AID 1919865); further: nearly all actives have a fitted effect of over 40% in size
Procedure, shortened: as §1

[15] = Quantitative High-Throughput drug screen in 47 multiple myeloma cell lines against the NCATS MIPE library collection: MOLP8_DSMZ cell viability assay (AID 1918977); further: nearly all actives have a fitted effect of over 45% in size
Procedure, shortened: as §1

[16] = Quantitative High-Throughput drug screen in 47 multiple myeloma cell lines against the NCATS MIPE library collection: LP1_DSMZ cell viability assay (AID 1918982); further: nearly all actives have a fitted effect of over 35% in size
Procedure, shortened: as §1

[17] = Quantitative High-Throughput drug screen in 47 multiple myeloma cell lines against the NCATS MIPE library collection: KMS26_JCRB cell viability assay (AID 1918975); further: nearly all actives have a fitted effect of over 45% in size
Procedure, shortened: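 Myeloma cell lines, 500 cells per well, exposed to MIPE 4.0 library compounds for 48 h at 37C, 5% CO2. Viability from ATP by CellTiter-Glo luminescence; normalised to DMSO (100%) and media-only (0%) wells.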

[18] = Quantitative High-Throughput drug screen in 47 multiple myeloma cell lines against the NCATS MIPE library collection: KMS28PE_JCRB cell viability assay (AID 1918983); further: nearly all actives have a fitted effect of over 35% in size
Procedure, shortened: as §1
Potency means the concentration at half of the fitted maximal effect.

COc1cccc(-c2ccc(NC(=O)C3=C(C(=O)O)CCC3)c(F)c2)c1
inactive: Potency [3] | Potency [6]
active: Potency [1] 20.9 µM | Potency [2] 20.9 µM | Potency [4] 3.72 µM | Potency [5] 23.5 µM | Potency [7] 6.62 µM | Potency [8] 5.9 µM | Potency [9] 13.2 µM | Potency [10] 4.18 µM

Cc1cnc(-c2cnc(NCCNc3ccc(C#N)cn3)nc2-c2ccc(Cl)cc2Cl)[nH]1
active: Potency [2] 10.5 µM | Potency [11] 5.9 µM | Potency [12] 4.18 µM | Potency [13] 20.9 µM | Potency [14] 6.62 µM
inactive: Potency [6]

CC(=O)SC[C@@H](C)C(=O)N1CCC[C@H]1C(=O)N[C@@H](Cc1ccccc1)C(=O)O
active: Potency [1] 1.87 µM
inactive: Potency [15] | Potency [2] | Potency [3] | Potency [5] | Potency [16] | Potency [12] | Potency [7] | viability [8] 151% | Potency [10]

C1Cc2[nH]nc(-c3nn[nH]n3)c2C1
inactive: Potency [17] | Potency [2] | Potency [4] | Potency [5] | Potency [16] | Potency [18] | Potency [6] | viability [8] 115% | Potency [14] | Potency [10]

CC(C)(C)NC(=O)[C@H]1CN(Cc2cccnc2)CCN1C[C@@H](O)C[C@@H](Cc1ccccc1)C(=O)N[C@H]1c2ccccc2C[C@H]1O
active: Potency [17] 20.9 µM | Potency [5] 26.4 µM | Potency [12] 10.5 µM | Potency [13] 26.4 µM | Potency [7] 11.8 µM | Potency [8] 18.7 µM | Potency [14] 23.5 µM | Potency [10] 2.96 µM

Clc1cccc(-n2nnnc2NCc2ccccc2Oc2ccccn2)c1Cl
inactive: Potency [2] | Potency [3] | Potency [4] | Potency [5] | Potency [18] | Potency [11] | Potency [7] | viability [8] 120%

COc1cccc(Nc2c(C(N)=O)cnc3c(C)cc(S(=O)(=O)c4cccc(C(=O)N(C)C)c4)cc23)c1
inactive: Potency [2] | Potency [18] | Potency [7] | viability [8] 113% | Potency [14] | Potency [10]

CC(O)C1C(=O)N2C(C(=O)O)=C(SC3CNC(C(=O)N(C)C)C3)C(C)C12 (stereo not drawn)
inactive: Potency [2] | Potency [18] | Potency [11] | Potency [13] | Potency [7] | Potency [14] | Potency [10]

CCNC(=O)Nc1ccc2ncc(Nc3ccc(C)cc3)nc2n1
active: Potency [1] 14.8 µM | Potency [5] 18.7 µM | Potency [7] 7.43 µM | Potency [10] 0.332 µM
inactive: Potency [18] | viability [8] 139%

COc1ccc(CC2c3cc(OC)c(OC)cc3CC[N+]2(C)CCC(=O)OCCCCCOC(=O)CC[N+]2(C)CCc3cc(OC)c(OC)cc3C2Cc2ccc(OC)c(OC)c2)cc1OC (stereo not drawn)
active: Potency [12] 4.13 µM | Potency [10] 1.46 µM
inactive: viability (% of DMSO) [17] 102% [at 5.15 µM] | viability (% of control) [16] 101% [at 5.15 µM] | viability, % of DMSO control [18] 105% [at 5.15 µM] | viability (% of control) [7] 96.3% [at 5.15 µM] | viability (% of DMSO control) [9] 135% [at 5.15 µM]

COc1ccc(-n2nc(C(N)=O)c3c2C(=O)N(c2ccc(N4CCCCC4=O)cc2)CC3)cc1
inactive: Potency [2] | Potency [3] | Potency [5] | Potency [6] | Potency [11] | Potency [12] | Potency [13] | Potency [7] | Potency [14] | Potency [10]

CC1(C)O[C@@H]2C[C@@H]3[C@H]4C[C@@H](F)C5=CC(=O)C=C[C@]5(C)[C@@]4(F)[C@@H](O)C[C@]3(C)[C@]2(C(=O)CO)O1
inactive: Potency [2] | Potency [3] | Potency [5] | Potency [11] | Potency [14] | Potency [10]
active: Potency [1] 0.0105 µM | Potency [4] 0.0118 µM | Potency [6] 0.0372 µM | Potency [13] 0.0166 µM | Potency [7] 0.0187 µM

O=c1c2ccccc2nc2n1CCc1c-2[nH]c2ccccc12
active: Potency [12] 18.7 µM | Potency [8] 23.5 µM
inactive: Potency [15] | Potency [3] | Potency [5] | Potency [16] | Potency [11] | Potency [9] | Potency [14]

O=C(NCCS(=O)(=O)c1ccc(C(F)(F)F)cn1)c1ccc(Cl)cc1
inactive: Potency [1] | Potency [15] | Potency [2] | Potency [3] | Potency [4] | Potency [16] | Potency [18] | Potency [6] | Potency [11] | Potency [7] | viability [8] 128% | Potency [9] | Potency [10]

O=C(O)c1ccc2cc(-c3ccc(O)c(C45CC6CC(CC(C6)C4)C5)c3)ccc2c1
active: Potency [1] 18.7 µM | Potency [15] 1.32 µM | Potency [3] 16.6 µM | Potency [4] 1.32 µM | Potency [5] 0.662 µM | Potency [16] 20.9 µM | Potency [18] 3.32 µM | Potency [6] 0.833 µM | Potency [11] 13.2 µM | Potency [12] 0.105 µM | Potency [13] 2.96 µM | Potency [8] 4.18 µM | Potency [14] 0.132 µM | Potency [10] 0.526 µM

CCCn1c(=O)c2[nH]c(-c3cnn(Cc4cccc(C(F)(F)F)c4)c3)nc2n(CC)c1=O
active: Potency [1] 13.2 µM | Potency [15] 5.9 µM | Potency [4] 16.6 µM | Potency [16] 10.5 µM | Potency [13] 23.5 µM
inactive: Potency [2] | Potency [3] | Potency [18] | Potency [7] | Potency [9] | Potency [10]

CC1COC2(CCN(c3nc(=O)c4cc(C(F)(F)F)cc([N+](=O)[O-])c4s3)CC2)O1 (stereo not drawn)
inactive: Potency [15] | Potency [3] | Potency [4] | Potency [5] | Potency [16] | Potency [18] | Potency [11] | Potency [7] | viability [8] 134% | Potency [9] | Potency [14] | Potency [10]

CC(=O)OCCN1C(=O)c2c(C)nc3ccc(S(=O)(=O)N4CCOCC4)cc3c2C1=O
inactive: Potency [15] | Potency [2] | Potency [5] | Potency [16] | Potency [18] | Potency [6] | Potency [11] | Potency [13] | Potency [7] | Potency [14] | Potency [10]

NC(=O)c1cccc2cn(-c3ccc([C@@H]4CCCNC4)cc3)nc12
inactive: Potency [15] | Potency [16] | Potency [7] | Potency [9]
active: Potency [2] 20.9 µM

CC(C)Nc1cc(C(F)(F)F)cc2nc(NC(=O)c3cccnc3)nn12
inactive: Potency [15] | Potency [2] | Potency [3] | Potency [5] | Potency [16] | Potency [18] | Potency [6] | Potency [11] | Potency [7] | Potency [10]
active: Potency [1] 1.87 µM | Potency [13] 8.33 µM | Potency [9] 7.43 µM

CC(C)c1noc(N2CCC(COc3ccc(-c4ccc(S(C)(=O)=O)cc4)nc3)CC2)n1
active: Potency [1] 9.35 µM | Potency [15] 0.418 µM | Potency [5] 13.2 µM | Potency [18] 16.6 µM | Potency [13] 8.33 µM | Potency [14] 3.72 µM | Potency [10] 2.64 µM
inactive: Potency [4] | Potency [6] | Potency [11] | Potency [7] | Potency [9]

CNC(=O)c1ccc(-c2cnc3ncc(Cc4ccc5ncccc5c4)n3n2)cc1F
active: Potency [13] 23.5 µM
inactive: Potency [17] | Potency [2] | Potency [3] | Potency [4] | Potency [16] | Potency [18] | Potency [6] | Potency [11] | Potency [7] | viability [8] 133% | Potency [9]

COc1ccc2c(OCc3nnc4ccc(-c5ccccc5)nn34)ccnc2c1
active: Potency [14] 0.469 µM
inactive: Potency [1] | Potency [2] | Potency [3] | Potency [4] | Potency [5] | Potency [16] | Potency [11] | Potency [9] | Potency [10]

COC(=O)C[C@](O)(CCCC(C)(C)O)C(=O)O[C@@H]1C(OC)=C[C@]23CCCN2CCc2cc4c(cc2[C@H]13)OCO4
inactive: Potency [15] | Potency [2] | Potency [3] | Potency [4] | Potency [16] | Potency [18] | Potency [12] | Potency [7] | Potency [14] | Potency [10]
active: Potency [11] 16.6 µM

CN(C)CC(C)(C)CNc1nn2c(-c3ccccc3)nnc2cc1C1CCC1
active: Potency [4] 0.166 µM
inactive: Potency [3] | Potency [16]

CC(C)(O)CCc1ccc(OCc2cc(-c3cccc(OC(F)F)c3)c3ncccc3c2)cc1
inactive: Potency [3] | Potency [16] | Potency [6] | Potency [11] | Potency [7] | viability [8] 123%
active: Potency [4] 14.8 µM | Potency [14] 20.9 µM
